Laboratory results as given in PubChem BioAssay AID504558 (Broad Institute, 2011).
Screen size: about 350,000 compounds; about 2,400 (0.69%) were called active. What follows is part of a selection rich in actives, with near analogues and random picks from the rest. Unmarked numbers belong to inactive results. No stated cut-off is given here; in the data, active means inhibition above about 41%; inconclusive means no clear call, values can overlap the other calls; inactive means below that.

Assay: blockers of LMP1-induced NF-kB reporter signal – cell-based, luminescence, single point, primary screen (AID 504558);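 further: 0% = neutral control wells and 100% = reference inhibitor control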
Details: LMP1-induced NF-kappaB luciferase reporter cells, at 12.5 µM, hits give high values

Question: Which inhibition does the source give for `Brc1ccc2ncnc(NCc3cccnc3)c2c1` here?
Answer: 27.2%

Question: For `Cc1cccc(C)c1NC(=O)CNC(=O)c1ccc(N2CCOCC2)c([N+](=O)[O-])c1`, which inhibition is on record?
Answer: -0.676%

Question: Which inhibition does the source give for `COc1ccc(OC)c(/C=C/C(=O)OCC(=O)Nc2ccc3c(c2)OCCO3)c1` here?
Answer: 0.837%

Question: Which inhibition does the source give for `CC1=C(C(=O)N2CCOCC2)CC(CC(=O)NCc2cccc3ccccc23)C(=O)N1CCC1=CCCCC1` (stereo not drawn) here?
Answer: -1.54%

Question: With `C[C@H]1CN([C@@H](C)CO)C(=O)CCCn2cc(nn2)CO[C@@H]1CN(C)S(=O)(=O)c1cccc(C#N)c1` as the compound, how does the inhibition read?
Answer: -4.24%

Question: With `CC(C)OC(=O)c1ccc(NCc2cc(O)ccc2O)cc1Cl` as the compound, how does the inhibition read?
Answer: 72.4% (active)

Question: Which inhibition does the source give for `O=C(Nc1ccc(C(=O)N2CCOCC2)cc1)Nc1cccc(C(F)(F)F)c1` here?
Answer: 65.4% (active)

Question: With `CSc1cc(C)[nH]c(=O)n1` as the compound, how does the inhibition read?
Answer: -0.805%

Question: With `NC1=CC(=O)C(=O)c2cccnc21` as the compound, how does the inhibition read?
Answer: 12.1%

Question: Which inhibition does the source give for `O=C(O)C1=C(C(=O)O)C2CCC1C2` here?
Answer: -22.4%

Question: Which inhibition does the source give for `CCCCN(C(C)=O)c1ccc2c(c1)C1CC2CCN1Cc1ccccc1` (stereo not drawn) here?
Answer: 2.88%

Question: Which inhibition does the source give for `C[C@@H]1CN([C@H](C)CO)C(=O)CCCn2cc(nn2)CO[C@H]1CN(C)S(C)(=O)=O` here?
Answer: 1.59%

Question: With `Cc1ccc(NC(=O)c2cccc(S(=O)(=O)N3CCCc4ccccc43)c2)nc1` as the compound, how does the inhibition read?
Answer: 16.9%

Question: With `CCOc1cc(/C=N/NC(=O)c2ccncc2)cc(Br)c1O` as the compound, how does the inhibition read?
Answer: -1.49%

Question: For `CNC(=O)c1csc(Cc2c(Cl)sc3ccc(Cl)cc23)n1`, which inhibition is on record?
Answer: 54.8% (active)

Question: With `Cc1cccc(-n2ncc(Cl)c(Cl)c2=O)c1` as the compound, how does the inhibition read?
Answer: 52.4% (active)

Question: With `O=C(CC(CC(=O)c1ccccc1)c1ccco1)c1ccccc1` as the compound, how does the inhibition read?
Answer: -17.7%

Question: Which inhibition does the source give for `COc1ccc(Cl)cc1NC(=O)CN(C)C(=O)c1cn(-c2ccccc2)nc1-c1cccs1` here?
Answer: 2.49%

Question: With `COc1cc(C)c(CN2CCN(C(=O)CCC(=O)c3ccc(C)s3)CC2)cc1OC` as the compound, how does the inhibition read?
Answer: -18.3%

Question: Which inhibition does the source give for `CCN(CC)CCN(C(=O)c1ccc2c(c1)CCCC2)c1nc2c(OC)cccc2s1` here?
Answer: 9.68%

Question: With `CNC(=O)C[C@H]1C(=O)N(Cc2ccccc2)C[C@@H]1CSC` as the compound, how does the inhibition read?
Answer: -2.82%

Question: With `COc1ccccc1NC(=O)C(CC(=O)O)Cc1cc(C)cc(C)c1` (stereo not drawn) as the compound, how does the inhibition read?
Answer: -13.3%

Question: Which inhibition does the source give for `COc1ccc(S(=O)(=O)N2CCC(C(=O)NCCC(=O)NCCc3cccc(F)c3)CC2)cc1` here?
Answer: 6.77%

Question: For `O=C1CCCN2N=C(SCC(=O)Nc3ccc(Br)cc3)SC2=N1`, which inhibition is on record?
Answer: 46.9% (active)

Question: For `CCOC(=O)c1cc(-c2sc(NC(=O)c3ccccc3)nc2C)n(-c2ccc(Br)cc2)n1`, which inhibition is on record?
Answer: -16.6%

Question: For `O=C(COc1ccc(Cl)cc1Cl)N/N=C/c1ccccn1`, which inhibition is on record?
Answer: 19.3%

Question: For `O=C(COc1ccc(S(=O)(=O)N2CCCC2)cc1[N+](=O)[O-])N1CCCCC1`, which inhibition is on record?
Answer: -1.43%

Question: For `C[C@@H]1CN([C@H](C)CO)C(=O)CCCn2nncc2CO[C@@H]1CN(C)S(=O)(=O)c1cccc(C#N)c1`, which inhibition is on record?
Answer: 1.72%

Question: With `COc1ccc(NC(=O)N2CCCC2C(=O)NCc2ccccc2Cl)cc1` (stereo not drawn) as the compound, how does the inhibition read?
Answer: 86.6% (active)

Question: For `c1ccc(CNCc2ccc(CNCc3ccccc3)cc2)cc1`, which inhibition is on record?
Answer: -5.41%

Question: For `C#Cc1cc(N2CCN(C(=O)c3ccoc3)CC2)n2nc(-c3cccc(Cl)c3)cc2n1`, which inhibition is on record?
Answer: 53.9% (active)

Question: Which inhibition does the source give for `C[C@H](CO)N1C[C@H](C)[C@H](CN(C)C(=O)c2ccncc2)OCc2ccccc2-c2c(n(C)c3ccccc23)C1=O` here?
Answer: 2.77%

Question: With `Nc1nc(SCc2ccc([N+](=O)[O-])cc2)c2ncn(C3OC(CO)C(O)C3O)c2n1` (stereo not drawn) as the compound, how does the inhibition read?
Answer: -5.79%

Question: For `C=C(C)C(=O)O[C@H]1C/C(C)=C\C(=O)/C=C(\C)[C@H](O)[C@@H]2OC(=O)C(=C)[C@@H]21`, which inhibition is on record?
Answer: 88.8% (active)

Question: For `Cc1cc(Cl)ccc1C(=O)C1CCCN(C(=O)c2ccc3c(c2)OCO3)C1` (stereo not drawn), which inhibition is on record?
Answer: -1.16%

Question: For `O=C(NC(Nc1nc2ccc([N+](=O)[O-])cc2s1)(C(F)(F)F)C(F)(F)F)c1ccccc1`, which inhibition is on record?
Answer: 56.9% (active)

Question: With `CC(=O)Nc1ccc(C=Cc2ccc([N+](=O)[O-])cc2)cc1` as the compound, how does the inhibition read?
Answer: -20.1%

Question: Which inhibition does the source give for `CCCCCCN1C[C@@H](O)[C@H](n2cc(COC(=O)c3ccccc3)nn2)C[C@@H]1c1ccc(Cl)cc1` here?
Answer: 1.86%

Question: With `COc1ccc(-c2cc(C(=O)N/N=C/c3cccnc3)c3ccccc3n2)c(OC)c1` as the compound, how does the inhibition read?
Answer: 1.36%

Question: Which inhibition does the source give for `COc1ccccc1C(=O)Nc1cccc(C(=O)N2CCOCC2)c1` here?
Answer: -6.8%

Question: For `Cc1ccc(-c2cc(C(=O)NCc3cn(C)nc3C)c3cc(Br)ccc3n2)cc1`, which inhibition is on record?
Answer: -3.18%

Question: For `C[C@H]1CN([C@@H](C)CO)C(=O)CCCn2nncc2CO[C@@H]1CN(C)Cc1ccc(Oc2ccccc2)cc1`, which inhibition is on record?
Answer: 8.56%

Question: For `Cc1cc2ccccc2n1CCC(=O)O`, which inhibition is on record?
Answer: 2.51%

Question: With `O=S1(=O)CCN(C2CCCCCCCCCCC2)CC1` as the compound, how does the inhibition read?
Answer: 3.93%

Question: Which inhibition does the source give for `NS(=O)(=O)c1cccc(NC(=O)CN2CCCc3ccccc32)c1` here?
Answer: -3.3%

Question: For `COc1ccc(C(=O)N/N=C(\C)CC(=O)Nc2ccc(Cl)cn2)cc1`, which inhibition is on record?
Answer: -1.25%

Question: For `COc1ccc(OC(C)C(=O)Nc2cccnc2)cc1` (stereo not drawn), which inhibition is on record?
Answer: -0.732%

Question: With `CC(C)(C)Nc1nc(-c2ccccn2)nc2ccccc12` as the compound, how does the inhibition read?
Answer: 45.7% (active)

Question: Which inhibition does the source give for `COc1ccc(-c2nnc(NC(=O)CS(=O)(=O)c3ccc(Cl)cc3)o2)c(OC)c1` here?
Answer: -10.8%

Question: With `CC1(C)CC(N2CCN(C(c3ccccc3)c3ccccc3)CC2)=CC(=[N+]2CCCCC2)C1` as the compound, how does the inhibition read?
Answer: 50.9% (active)

Question: For `CCN(CC)C(=O)C1=C(C)N(Cc2ccc(OC)cc2)C(=O)C(CC(=O)NCc2ccco2)C1` (stereo not drawn), which inhibition is on record?
Answer: -5.75%

Question: With `COc1ccc(-c2cc(C(=O)N3CCN(Cc4ccc5c(c4)OCO5)CC3)on2)cc1OC` as the compound, how does the inhibition read?
Answer: 60.2% (active)

Question: With `COc1cc(OC)nc(N/N=C(\c2ccccc2)c2ccncc2)n1` as the compound, how does the inhibition read?
Answer: 3.44%

Question: With `C[C@H]1CN([C@@H](C)CO)C(=O)CCCn2cc(nn2)CO[C@@H]1CN(C)S(=O)(=O)c1ccc(-n2cccn2)cc1` as the compound, how does the inhibition read?
Answer: 4.52%

Question: With `CC(C)[C@H](NC(=O)c1ccccc1F)C(=O)Nc1cccc(S(=O)(=O)N2CCOCC2)c1` as the compound, how does the inhibition read?
Answer: -8.03%

Question: For `O=C(COC(=O)c1ccccc1C(=O)N1CCN(c2ccccc2)CC1)NCc1ccccc1`, which inhibition is on record?
Answer: -5.9%

Question: Which inhibition does the source give for `CCCCN1C[C@H](c2ccc(Br)cc2)[C@@H](CC(=O)Nc2ccc(Br)cc2)C1=O` here?
Answer: 1.53%

Question: With `COc1ccc(CC(=O)Nc2sc(Cc3ccccc3)c(C)c2C(N)=O)cc1` as the compound, how does the inhibition read?
Answer: 0.44%

Question: For `C[C@@H]1CN([C@H](C)CO)C(=O)c2cc(Br)cnc2O[C@@H]1CN(C)Cc1cncnc1`, which inhibition is on record?
Answer: -0.147%

Question: Which inhibition does the source give for `CCOc1ccc(NC(=S)N2CCC(NC(=O)c3ccccc3)CC2)cc1` here?
Answer: 0.728%

Question: For `NC(N)=Nc1nc(-c2ccccc2)c2cc(Cl)ccc2n1`, which inhibition is on record?
Answer: -32.8%

Question: For `COc1cc(-c2nnc(NC(=O)CS(=O)(=O)c3ccc(Cl)cc3)o2)cc(OC)c1OC`, which inhibition is on record?
Answer: 3.37%

Question: For `O=C1/C(=C\c2ccc([N+](=O)[O-])cc2)CS(=O)(=O)C/C1=C/c1ccc([N+](=O)[O-])cc1`, which inhibition is on record?
Answer: 92.5% (active)

Question: For `C[C@@H]1CN([C@@H](C)CO)C(=O)c2cc(Br)cnc2O[C@@H]1CN(C)C(=O)C1CCCCC1`, which inhibition is on record?
Answer: -0.141%

Question: Which inhibition does the source give for `CCNC(=S)NNC(=O)c1ccc2ncccc2c1` here?
Answer: 7.73%

Question: Which inhibition does the source give for `Cc1cccc(NC(=O)c2nc(S(=O)(=O)Cc3ccccc3)ncc2Cl)c1` here?
Answer: 19.5%

Question: Which inhibition does the source give for `COc1cccc(/C=C/c2ccc3ccccc3n2)c1OC(C)=O` here?
Answer: 56.9% (active)

Question: Which inhibition does the source give for `Nc1cc(=O)c2[nH]cnc2[nH]1` here?
Answer: 5.05%

Question: Which inhibition does the source give for `CC1=C(C(=O)Nc2cccc(C(=O)NCC(C)c3ccccc3)c2)SCCO1` (stereo not drawn) here?
Answer: -2.25%

Question: Which inhibition does the source give for `O[C@H]1CN(Cc2cccs2)[C@@H](c2ccc(Cl)cc2)C[C@@H]1n1cc(C2CC2)nn1` here?
Answer: -3.9%

Question: Which inhibition does the source give for `COc1ccc(Nc2ncnc3ccc(Br)cc23)c(OC)c1` here?
Answer: 69.1% (active)

Question: For `O=C(N=C1SC2CS(=O)(=O)CC2N1Cc1ccccc1)c1ccccc1` (stereo not drawn), which inhibition is on record?
Answer: 1.35%

Question: For `COc1ccc(-c2cc3ncccc3cn2)cc1`, which inhibition is on record?
Answer: -15.8%

Question: For `CC(C)C(C)NC(=O)COc1nc2ccccc2nc1N(C)C1CCCCC1` (stereo not drawn), which inhibition is on record?
Answer: -16%

Question: With `COc1ccc(-c2cnc3c(c2)C(=O)N([C@H](C)CO)C[C@@H](C)[C@H](CN(C)Cc2ccccc2)O3)cc1` as the compound, how does the inhibition read?
Answer: -7.99%

Question: Which inhibition does the source give for `Cc1cccc(Nc2nc(NCCO)nc(N3CCCC3)n2)c1` here?
Answer: 7.29%

Question: With `O=C(C1CC1)N1N=C2CCCCC2C1(O)C(F)(F)F` (stereo not drawn) as the compound, how does the inhibition read?
Answer: 0.262%

Question: For `COc1cc(C(=O)N2CCOC23CCN(Cc2ccccc2)CC3)cc(OC)c1OC`, which inhibition is on record?
Answer: 4.75%

Question: For `O=C(CCN1CCN(C/C=C/c2ccccc2)CC1)Nc1ccccc1Cl`, which inhibition is on record?
Answer: 5.35%

Question: For `COCc1nnc(NC(=O)c2ccc3c(c2)OCO3)s1`, which inhibition is on record?
Answer: 7.49%

Question: For `O=C(Cc1ccccc1)NNC(=O)C1CCN(c2ncccn2)CC1`, which inhibition is on record?
Answer: -1.53%

Question: With `CC1C(=O)N(Cc2cn(Cc3ccco3)nn2)CCS(=O)(=O)N1Cc1ccc(-c2cccc(CO)c2)cc1` (stereo not drawn) as the compound, how does the inhibition read?
Answer: 4.76%

Question: Which inhibition does the source give for `O=C(NCCN1CCOCC1)C1CCN(S(=O)(=O)c2ccccc2)CC1` here?
Answer: 5.14%
